Sampled rows, rich in hits. Any-hit rate of the full collection: about 3.7%.
FadD28 binding – blocks FadD28 binding to the bisubstrate probe | 0.22% of 360,000 active | fluorescence polarization | AID 588549 | inhibition, % at 12.5 µM; in the data active = inhibition above about 8.5%, passing the limit was not always enough; inconclusive = no clear call, values can overlap the other calls
GDH-TPI counter-1 – counter-screen for M. tuberculosis FBA inhibitors: GDH-TPI coupled enzymes; GDH-TPI coupled enzyme counterscreen, NADH absorbance; inhibition, % at 4.8 µM; 1.2% of 360,000 active; AID 588335; in the data active = inhibition above about 30%;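 note: 0% = DMSO wells and 100% = wells lacking the enzyme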
UGM FP inh – Mtb UDP-galactopyranose mutase inhibition; purified UGM, fluorescence polarization probe displacement; inhibition, % at 10 µM; 0.06% of 320,000 active; in the data active = inhibition above about 10%, passing the limit was not always enough; inconclusive = no clear call, values can overlap the other calls
Mtb bLac sens – beta-lactam sensitization of Mtb H37Rv. inhibition, % at 25 µM. M. tuberculosis H37Rv growth with meropenem, percent inhibition. 0.27% of 330,000 active; call rule not given here;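 note: growth measured after seven days incubation then overnight dye step; 0% = bacteria only wells and 100% = bacteria with antibiotic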
Rv3671c protease – inhibits the M. tuberculosis serine protease Rv3671c; P9WHR9; inhibition, % at 5.96 µM; 0.048% of 320,000 active; AID 2606; in the data active = inhibition above about 38%;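 note: extracellular domain of Rv3671c used as enzyme; 0% = enzyme with DMSO and 100% = no enzyme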
Mtb FBA inh – Mtb fructose-bisphosphate aldolase inhibition. P9WQA3. purified M. tuberculosis FBA, fluorescence read-out. inhibition, % at 1 µM. 2.3% of 360,000 active. AID 588726;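 note: 0% = vehicle and 100% = reference inhibitor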
Target sequence (P9WQA3 whole entry, looked up): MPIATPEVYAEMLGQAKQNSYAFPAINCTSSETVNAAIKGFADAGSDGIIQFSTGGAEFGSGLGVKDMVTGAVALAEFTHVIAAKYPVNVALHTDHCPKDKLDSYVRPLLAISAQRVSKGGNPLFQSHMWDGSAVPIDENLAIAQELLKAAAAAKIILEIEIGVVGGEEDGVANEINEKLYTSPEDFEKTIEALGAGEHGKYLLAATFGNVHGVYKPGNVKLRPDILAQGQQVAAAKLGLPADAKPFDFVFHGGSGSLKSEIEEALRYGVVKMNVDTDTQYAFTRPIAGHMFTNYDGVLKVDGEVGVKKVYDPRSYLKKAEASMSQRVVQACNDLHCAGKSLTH
Mtb FBA confirm – Mtb FBA inhibition, confirmed. 78% of 5,600 active. shares compounds with Mtb FBA inh. inhibition, % at 1 µM. AID 651616. purified M. tuberculosis FBA, fluorescence read-out;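 note: 0% = vehicle wells and 100% = reference inhibitor wells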
GDH-TPI counter-2 – GDH-TPI inhibition counter-screen for FBA inhibitors; shares compounds with Mtb FBA inh; GDH-TPI coupled enzyme counterscreen, fluorescence; inhibition, % at 1 µM; 81% of 5,600 active; AID 652141; in the data active = inhibition above about 10%
Starred values were filed as active, the others as inactive; u = inconclusive; x = no result given; + = active, no number. Cut-off read from the data, not from the text of the source, unless noted: active = inhibition above about 27%; inactive = the rest.

SMILES	FadD28 binding	GDH-TPI counter-1	UGM FP inh	Mtb bLac sens	Rv3671c protease	Mtb FBA inh	Mtb FBA confirm	GDH-TPI counter-2
Cc1cc(N2CCOCC2)nc2ccc(NC(=O)C3CCCCC3)cc12	-3	2	x	x	x	13	x	x
N#Cc1c(N2CCCC2)nc(N)c2c(N)nc(N3CCCC3)cc12	5	21	-1	5	-222	18	x	x
COc1ccc(CNC(=O)c2ccc3c(c2)N(C)CCS3)cc1	1	20	2	-4	8	52*	86*	59*
COc1cccc(C(=O)Nc2ccc3nc(N4CCOCC4)cc(C)c3c2)c1	-2	6	0	-5	-3	3	x	x
CC1(C)CC(=O)C=C(c2cccc(OC(=O)c3ccc(-c4ccccc4)cc3)c2)C1=O	-3	2	x	x	x	-3	x	x
Cc1cc(S(N)(=O)=O)c(N)c(S(N)(=O)=O)c1	-4	8	6	-4	-11	29*	+	+
CCN(CC)S(=O)(=O)c1ccc(-c2cn3cc(Cl)ccc3n2)cc1	-5	13	-2	0	-6	31*	x	+
Cc1ccc(-c2nn(-c3ccccc3)cc2/C=C/C(=O)O)o1	-4	16	2	66	-10	39*	-2	-3
CC1(C)Cc2nc3oc4c(NCc5ccccc5)ncnc4c3cc2CO1	u	-5	-1	-3	-4	60*	47*	44*
C[C@@H]1CN([C@@H](C)CO)C(=O)CCCn2nncc2CO[C@H]1CN(C)C(=O)Nc1ccc2c(c1)OCO2	0	9	x	x	x	-2	x	x
O=C(COC(=O)c1ccc2ncsc2c1)NCc1ccccc1Cl	-2	-8	-3	49	-5	-2	x	x
O=C(COc1ccc(Br)cc1Cl)NC1CCN(Cc2ccccc2)CC1	-2	3	-2	-4	-1	-1	x	x
CCc1ccc(OC(=O)c2cncc(Br)c2)cc1	1	-2	2	6	-4	3	x	x
CNC(=O)/C(C#N)=C/c1c(N2CCN(c3ccccc3)CC2)nc2c(C)cccn2c1=O	1	14	0	-1	-1	37*	-6	-3
CCOc1ccc(C2C=C(c3ccc(F)cc3)Nc3ncnn32)cc1 (stereo unspecified)	-4	14	-1	85	-3	31*	146*	100*
C[C@@H]1CN([C@@H](C)CO)C(=O)CCCn2cc(nn2)CO[C@H]1CN(C)S(=O)(=O)c1ccc2ccccc2c1	0	-4	x	x	x	0	x	x
COc1ccc(S(=O)(=O)NCCc2ccccn2)cc1	-3	-9	-1	2	1	-1	x	x
Cc1ccc(O)c(Nc2c3ccccc3nc3ccccc23)c1	-1	4	0	2	-6	99*	+	+
Cc1ccc2c(n1)sc1c(-c3ccccc3)c(C#N)c(N)nc12	-3	20	1	0	-4	69*	163*	168*
COC1C=CC(CNC(=O)c2cc3c(=O)n4cccc(C)c4nc3n2C)(OC)O1 (stereo unspecified)	0	23	-2	-8	-1	36*	176*	109*
Cc1c(OCC(=O)NCC2CCC(C(=O)O)CC2)ccc2c3c(c(=O)oc12)CCC3 (stereo unspecified)	-1	19	0	-12	4	14	x	x
CC1CCC(N2CCN(S(C)(=O)=O)CC2)CC1 (stereo unspecified)	0	6	1	8	2	56*	110*	102*
CCCc1cc(=O)oc2cc(C)cc(O)c12	-2	5	1	-2	0	1	x	x
CCN(CC)C(=O)C1=C(C)N(CCCOC)C(=O)C(CC(=O)NCCCN(C)C)C1 (stereo unspecified)	-4	-6	x	x	x	0	x	x
COCCn1c(=NC(=O)CSC(C)=O)sc2cc(OC)ccc21	-5	15	-2	-5	1	-1	x	x
SMILES	FadD28 binding	GDH-TPI counter-1	UGM FP inh	Mtb bLac sens	Rv3671c protease	Mtb FBA inh	Mtb FBA confirm	GDH-TPI counter-2
CNC(=O)c1cc2c(ccc3ccccc32)o1	-1	11	2	0	-5	51*	127*	102*
Cc1cccc(N2CCN(S(=O)(=O)c3ccc(-c4ccc(=O)[nH]n4)o3)CC2)c1C	-1	8	2	-4	-9	1	x	x
Cc1ccc(S(=O)(=O)Nc2c(C)n(C)n(-c3ccccc3)c2=O)cc1C(=O)NCc1ccco1	0	8	x	x	x	3	x	x
COc1ccc(CC(=O)N/N=C/c2cc(Br)cs2)cc1OC	3	5	-2	99	4	3	x	x
O=C(N/N=C/c1ccc2c(c1)OCO2)c1ccc2c(c1)OCO2	-4	16	3	-7	2	-2	x	x
O=C(Nc1nc(-c2ccccc2)cs1)c1ccc2c(c1)S(=O)(=O)c1ccccc1C2=O	1	-2	-1	8	-2	84*	+	158*
O=C(NCCCN1CCOCC1)c1ccc2c(c1)N(Cc1cccc(Cl)c1)C(=O)CS2	-4	-2	1	-3	9	1	x	x
CCCNC(=O)c1c(N)n(-c2cccc(OC)c2)c2nc3ccccc3nc12	-1	13	3	4	-5	68*	-6	-4
COc1ccccc1C1=NN(C2=NN=C(N)Cc3ncnn32)C(O)(C(F)(F)F)C1 (stereo unspecified)	-1	4	0	-6	3	35*	9	1
Cc1cc(C(=O)Nc2nnc(C3CCCCC3)s2)no1	-1	-1	-2	-6	1	0	x	x
O=C(Nc1nncs1)Oc1ccccc1	0	7	2	-6	-3	0	x	x
Cc1ccc(C2N=C(N)Nc3nc(=O)c4ccccc4n32)cc1 (stereo unspecified)	0	3	3	-5	-2	76*	9	6
COc1cc(/C=N/NC(=O)c2ccc(O)cc2)ccc1OCC(=O)Nc1cccc([N+](=O)[O-])c1	-4	28	-1	11	-2	1	x	x
Nc1c(C(=O)Nc2nccs2)sc2nc(-c3cccs3)cc(C(F)(F)F)c12	-2	10	1	-5	-9	42*	39*	28*
O=C(NCC1CCCO1)c1cc(-c2ccncc2)nc2ccccc12 (stereo unspecified)	-2	-1	x	x	x	1	x	x
Cc1nnc(NC(=O)c2sc3nc(-c4cccs4)cc(C(F)(F)F)c3c2N)s1	9.4*	43*	2	u	-2	33*	5	2
OC[C@@H]1CCCN1Cc1cn(-c2ccccc2)nc1-c1ccc2c(c1)OCO2	-2	23	4	-4	6	29*	54*	35*

Screens as filed in PubChem BioAssay.
